Many of the other results were omitted from the sample, so hits are more common in it than they were.
Pf Dd2 growth: inhibitors of Plasmodium falciparum Dd2 growth; P. falciparum Dd2 growth, SYBR Green, 72 h; Potency, µM (doses to about 28.9 µM), usual class: inhibitors; 120,000 compounds, 4.3% hits; AID 1347417; active = well fitted inhibition curve with a large enough effect; also: nearly all actives have a fitted effect of over 65% in size
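Readout: SYBR Green fluorescence, 485 nm excitation, 535 nm emission, after ~16 h lysis at 37C. Before that, Dd2-infected red cells (2.5% hematocrit) grew 72 h with compound, 29 uM top final concentration.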
Numbers stand for hits; i = inactive; [ ] = remark or other dose.

SMILES | Pf Dd2 growth
CCCCN(CCCC)CCCNC(=O)Cn1cc2c(n1)-c1c(oc(C(=O)N3CCCC3)c1C)CC2 | 11µM
COc1ccc(C[C@H](NC(=O)C2=C[C@@H](NC(=O)c3ccccc3Br)[C@@H](O)[C@H](O)C2)C(N)=O)cc1 | i
CCN1c2cc(C(=O)Nc3ccc(Oc4ccccc4)cc3)ccc2C(=O)N2CCCCC21 (stereo not given) | i
CO[C@H]1C(=O)N(C(C)C)[C@H]1C1CCN(C(=O)c2ccc3ncccc3c2)CC1 | i
O=C(Nc1ccc(-c2cc(C(F)(F)F)nn2-c2ccccc2)cc1)c1cccc(F)c1 | 11.2µM
Cn1c(C(=O)NCCN2CCOCC2)nc2nc(-c3ccccc3)c(Cl)cc21 | i
Cc1ccc(NC(=O)Cn2cc(C(=O)c3ccco3)c3ccccc32)cc1 | 11µM
CCOc1ccccc1NC(=O)CSc1nc2cc(OC)c(OC)cc2c2nc(CCn3c(C)nc4ccccc43)nn12 | 3.2µM
COC(=O)[C@@H](C)NC(=O)[C@@H]1CN(C(=O)c2cccc(F)c2)CCN1C(=O)NC(C)C | i
Cc1cc2nc3n(c(=O)c2n1CC(=O)NCCc1ccc(Cl)cc1)CCCCC3 | i
COc1cccc(CNC(=O)Cn2cc3c(n2)-c2c(oc(C(=O)N4CCCC4)c2C)CC3)c1 | i
CC(=O)C1=C(c2ccc(Br)cc2)N(C(C)=O)n2c(nnc2C2CCCCC2)S1 | 1.41µM
CC(C)(Oc1ccc(Cl)cc1)C(=O)Nc1ccc(-c2nc3ncccc3o2)cc1 | i
O=C1NCCC[C@@H]1NC(=O)[C@H]1CN(C(=O)c2cccc(F)c2)CCN1S(=O)(=O)c1ccc(F)cc1 | i
Cc1cc(C)c(CNC(=O)c2nc(-c3ccccc3)cc3[nH]ccc23)c(=O)[nH]1 | i
COc1ccc([C@H](C)NC(=O)c2c(C)noc2-c2cc(OC)c(OC)c(OC)c2)cc1 | i
O=C(c1nc(-c2ccc(Cl)nc2)c2ccccn12)N1CCOCC1 | i
O=S(=O)(c1cccnc1)N1CCC(c2nc(C3CC3)no2)C1 (stereo not given) | i
CC(C)C(NS(=O)(=O)c1cccc2cccnc12)C(=O)Nc1ccc(OC(F)(F)F)cc1 (stereo not given) | 10µM
Cn1cc(C(=O)N2C[C@@H](COCC3CC3)[C@H](c3ccccn3)C2)cn1 | i
Cc1ccc(C(=O)Nc2ccccc2)cc1S(=O)(=O)N1CCCC1 | i
COC(=O)c1[nH]ncc1CN1CCCC2(C1)CN(C)C(=O)O2 (stereo not given) | i
CCOc1ccc(C2c3c(oc4ccc(C)cc4c3=O)C(=O)N2CCCN(C)C)cc1OC (stereo not given) | i
O=C(c1ncn[nH]1)N1CCN(c2cc(C3CC(O)C3)ncn2)CC1 (stereo not given) | i
CCCCCN1C(C(=O)c2ccccc2)=C(OC(=O)CC)c2ccccc2S1(=O)=O | 3.2µM
SMILES | Pf Dd2 growth
CNC(=O)c1ccc2c(c1)OCCN(c1cccc(OC(F)(F)F)c1)C2 | 11µM
CN1C[C@@H](NC(=O)C2CCCCC2)C[C@H]1c1nc(-c2ccc(F)cc2)no1 | i
CCN(C(=O)c1cc2c(Cl)nc3ccc(C)cc3c2s1)c1cc(OC)ccc1OC | 8.9µM
CCOc1ccc(CNC(=O)c2[nH]c3ccccc3c2Sc2ccc(C)cc2)cc1 | i
CCC(=O)N(C1CCOCC1)C1CCN(Cc2cc(F)cc(F)c2)CC1 | i
CNC(=O)C(C)(C)N1CCC[C@H]1C(=O)N1CCCC1 | i
Cc1ccc(-c2nc3c(c(SCc4ccc(Br)cc4)n2)Cc2c(CO)cnc(C)c2O3)cc1 | i
Cc1cc(S(=O)(=O)NCC(c2ccc(N(C)C)cc2)N2CCOCC2)ccc1F (stereo not given) | i
Cn1nccc1C(=O)NCC(=O)N1CCCCCNC(=O)CC1c1ccccc1 (stereo not given) | i
COc1ccc(CCC(=O)NCc2ccc3c(c2)CCN3C(=O)c2ccccc2)cc1 | 6.31µM
COc1ccc(CCN2C(=O)c3[nH]nc(-c4ccccc4O)c3C2c2cccc(OC)c2)cc1 (stereo not given) | 10µM
Cc1nn(-c2ccc(F)cc2)c(Oc2ccc(F)cc2F)c1CCC(=O)NCc1ccco1 | i
COc1ccc2c(C)c(C(=O)N3CCCC3c3c(C)noc3C)oc2c1 (stereo not given) | i
COc1ccc(CNC(=O)c2cc3cn(C(C)C)cc3s2)cc1 | i
CCOc1ccc(-c2nc(SCC(=O)Nc3ccc4c(c3)OCCO4)c(-c3ccc(F)cc3)[nH]2)cc1 | i
F[C@@H]1CN(Cc2cccnc2)C[C@@H]1OCc1nc2ccccc2[nH]1 | i
COC1CCC(C(=O)N2CC(COc3ccccc3)C3(C2)CN(c2ccccc2)C3)CC1 (stereo not given) | i
CCCCNC(=O)CN1C(=O)CSc2ccc(S(=O)(=O)N3CCC(C)CC3)cc21 | i
O=C(NCCc1ccccc1)C1Cn2cccc2C(=O)N1Cc1ccccc1 (stereo not given) | i
COc1ccc(C(=O)N[C@@H]2CCC[C@@H]2C(=O)NCc2ccc(OC(C)C)cc2)cc1 | i
COCC1CN(C(C)=O)CC12CCN(Cc1c[nH]c3ccccc13)CC2 (stereo not given) | i
COc1ccc(Nc2cnc3ccc(-c4cccc(CO)c4)nn23)cc1 | i
CCCCCN1C(C(=O)c2ccccc2)=C(NC(C)=O)c2ccccc2S1(=O)=O | i
CCOC(=O)C1(Cc2cccc(OC)c2)CCCN(Cc2cnc[nH]2)C1 (stereo not given) | i
CC1=NS(=O)(=O)N(Cc2ccccc2)C=C1C(=O)OCc1noc(-c2cccc(C)c2)n1 | i
SMILES | Pf Dd2 growth
O=C1NCCCCCCN(C(=O)c2cccs2)[C@H]2C[C@H](c3nc(-c4cnccn4)no3)C[C@@H]12 | i
O=C(CCNC(=O)c1cnccn1)NC1CCCc2c1[nH]c1ccccc21 (stereo not given) | i
O=C(Nc1cccc(Cl)c1)N1CC(n2cc(COc3ccccc3)nn2)C1 | 7.94µM
O=C(NCCn1cc(SCc2ccccc2Cl)c2ccccc21)c1cccs1 | 11µM
Cc1[nH]c2ccccc2c1C1(O)C(=O)N(Cc2ccccc2)c2ccc(Cl)cc21 (stereo not given) | 10µM
COc1ccc(CCNC(=O)CCc2c(C)nc3cc(-c4cccc(F)c4)nn3c2C)cc1OC | i
CC(C)C1=NOC2(CCN(Cc3cccc(C(N)=O)c3)CC2)C1 | i
CC(C)C[C@@H]1N[C@H](C(=O)N2CCN(C)CC2)Cc2cn(Cc3ccccn3)c3cccc1c23 | i
O=C(c1n[nH]c(=O)c2ccccc12)N1CCCC1c1nc(CCOCC2CC2)no1 (stereo not given) | i
CCS(=O)(=O)NCC1(COc2cccc(C)n2)C[C@@H](O)[C@@H](O)C1 (stereo not given in full) | i
CC(=O)N1Cc2ccccc2OC2(CCN(C(=O)CN(C)C)CC2)C1 | i
Cc1ccc(C(=O)N2CCC3(CN[S+](=O)([O-])c4ccccc4N3)C2)cc1 (stereo not given) | i
Cc1ccc(C(=O)Nc2ccc(F)cc2)cc1S(=O)(=O)N1CCOCC1 | i
COCCn1nc2n(c1=O)CCN(C(=O)c1ccc(Br)o1)CC2 | i
CCO[C@H]1CN(C(=O)CCc2ccc(S(=O)(=O)NC)cc2)C[C@@H]1O | i
Cc1oc(C(O)c2ccccc2F)nc1C(=O)Nc1ccccc1C(N)=O (stereo not given) | i
COc1cccc([C@@H]2CN(C(=O)c3cnn(C)c3)C[C@H]2C(=O)O)c1 | i
CS(=O)(=O)N1CCCC1c1noc(CCC(=O)N2CC=C(c3ccccc3)CC2)n1 (stereo not given) | i
COC[C@@H]1CN(C(=O)CN2CCCC2=O)C[C@H]1c1ccncc1 | i
COc1ccc(-c2cn3c(n2)CO[C@@H](CNC2CCCCC2)C3)cc1 | i
COc1ccc(N2CC(C(=O)NC(C)C)NC2=O)cc1 (stereo not given) | i
COc1ccc(-c2nnc3ccc(N4CCN(c5ccccn5)CC4)nn23)nc1 | 12.6µM
